Test results reported in PubChem BioAssay (Tox21).
Records with an inconclusive call do not appear. Calls of active or inactive are those of the source. The call rests on the fitted dose curve; in most records, active means well fitted cell-killing curve with a large enough effect in the repeat runs; inconclusive means weak or mixed curves; inactive means flat fitted curve, though single readings scatter.

Assay: qHTS RealTime-Glo MT Cell Viability Assay in HepG2 cells - 24 hour (AID 1224867); further: nearly all actives have a fitted effect of over 50% in size
Settings: RealTime-Glo luminescence; series mostly up to 76.8 µM; activity change, negative = cytotoxicity: at the top concentration
From the text: U.S. Tox21 Program National Center for Advancing Translational Sciences [NCATS] NIH Chemical Genomics Center [NCGC] U.S. Environmental Protection Agency [EPA] National Institutes of Environmental Health Sciences [NIEHS] National Toxicology Program [NTP] U.S. Food and Drug Administration [FDA] Tox21 Assay Overview: Measure of cell viability is critical in the cell-base assay. Analysis of cell viability is necessary for the characterization of cell responses to cytotoxic drugs and environmental stress. A RealTime-Glo MT Cell Viability Assay to monitor cell viability in real time of continues cell culture during 40 hours of compound treatment was used to screen Tox21 10K library compounds in HepG2 cells. The RealTime-Glo MT Cell Viability Assay is a nonlytic, homogeneous, bioluminescent method to measure cell viability in real time using a simple, plate-based method. The assay involves adding NanoLuc luciferase and a cell-permeant prosubstrate to cells in culture. Viable cells reduce the proprietary prosubstrate to generate a substrate for NanoLuc luciferase. This substrate diffuses from cells into the surrounding culture medium, where it is rapidly used by the NanoLuc Enzyme to produce a luminescent signal. The signal correlates with the number of viable cells, making the assay well suited for cytotoxicity studies.
Tox21 Assay Protocol Summary: The mixture of HepG2 cell suspension and reagents were dispensed at 600cells/6 ul/well in 1536-well tissue culture treated black solid bottom plates using a Multidrop dispenser. After the assay plates were incubated at a 37 C/5% CO2 incubator for 5 hours, 23 nL of compounds dissolved in DMSO, positive and negative controls was transferred to the assay plate by a pintool work station. The plates were incubated at 37 C for 40 hours. The luminescence intensity were measured at 0h, 8h, 16h, 24h, 32h and 40h time points using ViewLux plate reader during compound treatment.
On the % scale 0 is the no-effect control and ±100 the full control effect; potency means the concentration at half of the fitted maximal effect.

| SMILES | activity change, negative = cytotoxicity | Potency |
| --- | --- | --- |
| O=C1CCc2cc(OCCCCc3nnnn3C3CCCCC3)ccc2N1 | -1.32% [at 35.3 µM] (inactive) | – |
| O=C1c2ccccc2C(=O)N1SC1CCCCC1 | – | 38.9 µM (active) |
| Nc1ccc(Oc2ccc(Cl)cc2)cc1 | -5.66% (inactive) | – |
| COc1cccc(OC)c1C(=O)O | 0.709% (inactive) | – |
| O=C(O)[C@H](O)[C@@H](O)[C@H](O[C@@H]1O[C@H](CO)[C@H](O)[C@H](O)[C@H]1O)[C@H](O)CO | 3.31% [at 35.3 µM] (inactive) | – |
| O=C(O)c1cc(-c2ccc(F)cc2F)ccc1O | 0.215% [at 35.3 µM] (inactive) | – |
| CCCCCCCCCCCC(=O)OCC(C)OC(=O)CCCCC(=O)O (stereo not given) | 0.52% [at 35.3 µM] (inactive) | – |
| COc1ccc(NC(=O)CC(C)=O)cc1 | 0.659% (inactive) | – |
| NC(=O)c1cccc([N+](=O)[O-])c1 | 0.711% (inactive) | – |
| Nc1cc(Cl)c(O)c(Cl)c1 | -9.33% (inactive) | – |
| C=C(C)C(=O)OCCCCCCCCCC | -0.621% (inactive) | – |
| Cc1nc2n(c(=O)c1CCN1CCC(c3noc4cc(F)ccc34)CC1)CCCC2 | -5% [at 35.3 µM] (inactive) | – |
| CNC(=O)c1ccccc1Sc1ccc2c(/C=C/c3ccccn3)n[nH]c2c1 | -22.1% [at 35.3 µM] (inactive) | – |
| CCCCC(CC)CN1CN(CC(CC)CCCC)CC(C)(N)C1 (stereo not given) | – | 16.9 µM (active) |
| CC[C@H](C)COC(=O)/C=C/c1ccc(N=Cc2ccc(OC)cc2)cc1 | -2.9% (inactive) | – |
| O=C(O)c1cc(N=Nc2ccc([N+](=O)[O-])cc2)ccc1O | -6.14% (inactive) | – |
| COc1cc(/C=C/c2ccccc2)oc(=O)c1 | -3.25% (inactive) | – |
| CCCCCCCCCCCCOC(=O)c1ccc(O)cc1 | -0.803% (inactive) | – |
| OC[C@H]1O[C@H](O[C@H]2O[C@H](CO)[C@@H](O)[C@H](O)[C@H]2O)[C@H](O)[C@@H](O)[C@@H]1O | -0.627% (inactive) | – |
| Oc1ccccc1O | – | inactive |

| SMILES | activity change, negative = cytotoxicity | Potency |
| --- | --- | --- |
| CCCCOC(=O)CO | 0.536% (inactive) | – |
| COCCOc1cc2cc(C(=O)NC3CCN(C(C)C)CC3)n(CC(=O)Nc3ccc(Cl)cn3)c2cn1 | 1.02% (inactive) | – |
| CC1=Nc2ccccc2C1(C)C | 0.069% (inactive) | – |
| CCCCCC/C=C\CCCCCCCC(=O)O | -0.494% (inactive) | – |
| CC(CCc1ccccc1)NCC(O)c1ccc(O)c(C(N)=O)c1 (stereo not given) | -1.46% (inactive) | – |
| CCOC(=O)NNc1ccc(N(CC)CC(C)O)nn1 (stereo not given) | 2.03% [at 35.3 µM] (inactive) | – |
| C#C[C@]1(OC(C)=O)CC[C@H]2[C@@H]3CCC4=C/C(=N/O)CC[C@@H]4[C@H]3CC[C@@]21CC | -17.9% [at 35.3 µM] (inactive) | – |
| Clc1sc(Cl)c(Cl)c1Cl | 0.539% (inactive) | – |
| COC(=O)c1ccccc1C | 0.699% (inactive) | – |
| O=S(=O)(O)c1ccc(Nc2nc(Nc3ccc(/C=C/c4ccc(Nc5nc(Nc6ccc(S(=O)(=O)O)cc6)nc(N(CCO)CCO)n5)cc4S(=O)(=O)O)c(S(=O)(=O)O)c3)nc(N(CCO)CCO)n2)cc1 | 2.34% [at 35.3 µM] (inactive) | – |
| O=c1[nH]c(=O)n([C@H]2C[C@H](O)[C@@H](CO)O2)cc1F | -1.16% [at 35.3 µM] (inactive) | – |
| OCCN1CCN(CCCN2c3ccccc3Sc3ccc(C(F)(F)F)cc32)CC1 | – | 26.8 µM (active) |
| COc1ccc2cc1Oc1ccc(cc1)C[C@H]1c3c(cc4c(c3Oc3cc5c(cc3OC)CCN(C)[C@@H]5C2)OCO4)CCN1C | – | 23.9 µM (active) |
| Nc1nc2c(ncn2COCCO)c(=O)[nH]1 | 0.649% [at 35.3 µM] (inactive) | – |
| Cc1c(C)c2c(c(C)c1O)CC[C@@](C)(CCC[C@H](C)CCC[C@H](C)CCCC(C)C)O2 | -8.92% (inactive) | – |
| Cc1c(N)cccc1C(F)(F)F | 0.722% [at 35.3 µM] (inactive) | – |
| c1cnccn1 | 1.16% (inactive) | – |
| Cl[Si](Cl)(c1ccccc1)c1ccccc1 | 0.72% (inactive) | – |
| CN(C)Cc1cc(C(C)(C)C)c(O)c(C(C)(C)C)c1 | -3.65% (inactive) | – |
| Cc1ccc(O)c(O)c1 | -6.41% (inactive) | – |
